Experiment [1] in a line: CCTE_Shafer_MEA_dev_per_network_spike_spike_number_mean: CCTE's Neural Network Formation Assay for Mean Number of Spikes in a Network Spike, Shafer Lab (AID 2284053).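 On AC50: fitted as decrease in spikes per network spike relative to DMSO.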 The essentials: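 Continuous twelve-day exposure of developing rat cortical networks grown over 16 microelectrodes per well; spontaneous firing is captured at four time points, and the per-network-spike spike number is integrated over development by trapezoidal AUC.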

Experiment [2] is described as follows: CCTE_Shafer_MEA_dev_per_network_spike_spike_percent: CCTE's Neural Network Formation Assay for Percent of Spikes in a Network Spike, Shafer Lab (AID 2284054). The essentials: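 Rat primary cortical cultures, 1.5 x 10^5 cells/well on MEA. Continuous compound exposure d0–12, medium/compound renewed DIV 5, 9. Network-spike spike % (0.05 s peak window), AUC over 4 recordings, DMSO baseline.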

Experiment [3] can be described thus: CCTE_Shafer_MEA_dev_LDH: CCTE's Lactate Dehydrogenase Assay for Cytotoxicity in the Neural Network Formation Assay, Shafer Lab (AID 2284068; active means hit-call score of the fitted dose curve at least 0.9, where 1 is the maximum;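 further: exposure for twelve days from plating with re-dosing on DIV 5 and 9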). The essentials: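 Cytotoxicity companion to network-formation recordings: rat cortical neurons received compound over 12 days of development, re-dosed at DIV 5 and 9 feeds. Viability was inferred from LDH enzyme activity relative to DMSO.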

Experiment [4] in a line: CCTE_Shafer_MEA_dev_AB: CCTE's Alamar Blue Assay for Cytotoxicity in the Neural Network Formation Assay, Shafer Lab (AID 2284083; active means hit-call score of the fitted dose curve at least 0.9, where 1 is the maximum;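 further: twelve days of exposure from plating with re-dosing on DIV 5 and 9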). The essentials: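 Fluorescent resazurin reduction serves as the viability read-out, with DMSO as negative control and baseline. Cells were primary rat cortical neurons grown on MEA plates and dosed from day 0 to day 12, treatment renewed on DIV 5 and 9.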
Background: The colour change of resazurin is a common sign of viable cells or microbes.

Experiment [5] is described as follows: CCTE_Shafer_MEA_dev_mutual_information_norm: CCTE's Neural Network Formation Assay for Mutual Information Normalization, Shafer Lab (AID 2284091).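 On AC50: mutual information between electrodes summarised as area under curve across four recording days; potency is for a decrease in mutual information relative to DMSO.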 The essentials: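 Developing rat cortical networks on 16-electrode MEA wells are treated throughout formation (DIV 0–12). Shared electrode information is recorded four times, converted to area-under-curve, and fitted for decreases against DMSO vehicle.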

A short description of experiment [6]: CCTE_Shafer_MEA_dev_correlation_coefficient_mean: CCTE's Neural Network Formation Assay for Mean Correlation Coefficient, Shafer Lab (AID 2284093).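 On AC50: well mean pairwise spike train correlation integrated as AUC over recording days 5 to 12; potency fitted for loss of correlation relative to DMSO vehicle wells.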 The essentials:
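Read-out: well-mean correlation coefficient of spike trains between electrode pairs, collapsed over four recording days as trapezoidal area-under-the-curve. Developing rat cortical neuron networks grown on MEAs received test chemical continuously from plating.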

The nature of experiment [7]: UKN2_HCS_IMR90_neural_migration: University of Konstanz (UKN) Leist Lab Neural Crest Cell Migration Assay in human induced IMR90 Pluripotent Stem Cells (UKN2) (AID 2284204). To be noted: actives raise or lower the signal. The essentials:
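Migration of human IMR90-derived neural crest cells into a stopper-defined gap is imaged after 24 h chemical treatment. Activity is fitted bidirectionally relative to DMSO.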

Experiment [8] is described as follows: IUF_NPC1b_proliferation_BrdU_72hr: Leibniz Research Institute for Environmental Medicine (IUF) 72-hour Neural Progenitor Cell Bromodeoxyuridine (BrdU) Proliferation Assay (NPC1b) (AID 2284207). The essentials:
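Proliferation of primary human neural progenitor cells: 72 h compound treatment at 37C, 5% CO2, pH 7.2-7.6, in EGF/FGF-containing medium. Readout is BrdU uptake (last 16 h) by chemiluminescent ELISA, normalised to DMSO.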

Experiment [9] is described as follows: IUF_NPC1a_proliferation_area_72hr: Leibniz Research Institute for Environmental Medicine (IUF) 72-hour Neural Progenitor Cell Proliferation Area Assay (NPC1a) (AID 2284208). The essentials: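 Measured in 3D suspension: each well held one primary hNPC sphere grown with EGF and FGF at pH 7.2-7.6. Compound stayed on for 72 h, then area was imaged; spheres lacking growth factors defined reduced proliferation.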

Experiment [10] is described as follows: IUF_NPC1_viability_72hr: Viability Assessment at 72 hours in the Leibniz Research Institute for Environmental Medicine (IUF) Neural Progenitor Cell Proliferation Assay (NPC1) (AID 2284209). The essentials: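 Human fetal-cortex neural progenitor spheres (0.25–0.35 mm, one per well) grown in EGF/FGF proliferation medium at 37C, pH 7.2-7.6, exposed 72 h without renewal; viability read as alamar blue resazurin-to-resorufin fluorescence relative to DMSO.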

A short description of experiment [11]: CCTE_Mundy_HCI_Cortical_Synap_Neur_Matur_NeuriteSpotCountPerNeuriteLength: CCTE's Synaptogenesis and Neurite Maturation Assay in rat cortical cells for Neurite Spot Count per Neurite Length, Mundy Lab (AID 2284210). The essentials: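 Primary rat cortical neurons, compound exposure DIV 7–12, 288.33 h endpoint. Hoechst, anti-MAP2 and anti-synaptophysin labelling; neurite-associated puncta per neurite length scored by automated imaging relative to DMSO controls.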

Experiment [12] in a line: CCTE_Mundy_HCI_Cortical_Synap_Neur_Matur_BPCount: CCTE's Synaptogenesis and Neurite Maturation Assay in rat cortical cells for Branch Point Count, Mundy Lab (AID 2284211). The essentials: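 Branch point number is quantified by automated imaging of fluorescently labelled neurites and synapses in rat primary cortical neurons exposed from DIV 7 to DIV 12. Activity is analysed relative to DMSO negative control.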

Experiment [13] is described as follows: CCTE_Mundy_HCI_Cortical_NOG_NeuriteCount: CCTE's Neurite Outgrowth Assay in rat cortical cells for Neurite Count, Mundy Lab (AID 2284212).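 Further: cells fixed about two days after chemical exposure began.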 The essentials: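 Neurite number per cell from high-content imaging of betaIII-tubulin immunostaining, with Hoechst nuclear counterstain.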
Experiment [14] can be described thus: CCTE_Mundy_HCI_Cortical_NOG_NeuriteLength: CCTE's Neurite Outgrowth Assay in rat cortical cells for Neurite Length, Mundy Lab (AID 2284213).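 On AC50: neurites imaged about 48 to 50 h after chemical exposure began.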 The essentials:
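Neurite length was read by high-content imaging of βIII-tubulin-labelled neurites in rat primary cortical cultures. Activity was fitted relative to DMSO.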

Experiment [15] in a line: CCTE_Mundy_HCI_Cortical_Synap_Neur_Matur_NeuriteLength: CCTE's Synaptogenesis and Neurite Maturation Assay in rat cortical cells for Neurite Length, Mundy Lab (AID 2284214). The essentials: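 Rat primary cortical cells were plated, treated with AraC at DIV 5 to arrest glial growth, then chemical-dosed with media change at DIV 7 through DIV 12. Fixed cells stained for MAP2, synaptophysin and Hoechst; neurite length quantified by high-content imaging.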

The nature of experiment [16]: CCTE_Shafer_MEA_acute_AB: CCTE's Alamar Blue Assay for Cytotoxicity in the Neural Acute Assay, Shafer Lab (AID 2284069; active means hit-call score of the fitted dose curve at least 0.9, where 1 is the maximum;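 further: active compounds lower the viability signal compared with DMSO wells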). The essentials: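 Metabolic activity in chemically exposed rat cortical neurons (MEA cultures, day 13/15 post-plating) measured via CellTiter Blue resazurin reduction, 544/590 nm fluorescence; fitted relative to DMSO, with signal loss indicating reduced viability.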

A short description of experiment [17]: CCTE_Shafer_MEA_acute_LDH: CCTE's Lactate Dehydrogenase Assay for Cytotoxicity in the Neural Acute Assay, Shafer Lab (AID 2284086; active means hit-call score of the fitted dose curve at least 0.9, where 1 is the maximum;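 further: active means LDH release rises above DMSO vehicle level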). The essentials:
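Primary rat cortical neurons on 48-well MEA plates, treated on day 13 or 15 post-plating. After the 40-min recording with compound, medium LDH release was read by absorbance at 490 nm. Gain of signal was fitted against DMSO negative control.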

A further experiment deals with DIO3 (gene 1735). The experiment is described as follows: CCTE_GLTED_hDIO3: CCTE's human Deiodinase 3 (DIO3) Inhibition Assay, Great Lakes Toxicology and Ecology Division (GLTED) Lab (AID 2284055; active means hit-call score of the fitted dose curve at least 0.9, where 1 is the maximum;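 further: potency is for inhibition seen as loss of released iodide signal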). The essentials:
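Cell-free assay with human DIO3 enzyme produced by adenovirus expression; enzyme incubated with test chemical for 3 hours. Liberated iodide then measured by Sandell-Kolthoff absorbance; loss of signal versus DMSO baseline indicates inhibition, run in triplicate.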

“And” between values parts separate entries of the source, which are not always exact repeats. Equal values may be shown once. Records with an inconclusive call do not appear. The source holds several records for some structures; these can differ, active in one and inactive in another. The source made the active and inactive calls. How the source made its calls, unless noted: active means hit-call score of the fitted dose curve at least 0.9, where 1 is the maximum; inactive means score below 0.9.

For the molecule `CCOP(=S)(OCC)SCSCC`, the AC50 (commonly the midpoint of the concentration-response curve, whichever way the signal moves) in [1] was 50 µM (active) and 12.1 µM (active); in [2], 92 µM (active); in [3] it was 33.7 µM (active); in experiment [4], 68.9 µM (active); in experiment [5], 4.04 µM (active); in [6], 74.5 µM (active) and 13 µM (active). Besides, the AC50 was 0.761 µM (active) in [8]; 50 µM (active) and 67.2 µM (active) in experiment [11]; 80.7 µM (active) and 50 µM (active) in experiment [12]; 78.1 µM (active) and 70.2 µM (active) in [15]. The call in experiment [2], in experiment [3], in experiment [4], in [5], in [7] and in experiment [9] was inactive. For the same molecule, the molecule was classed as inactive in experiment [10], in [13] and in experiment [14].
Take `O=C(O)C(F)(OC(F)(F)C(F)(F)C(F)(F)F)C(F)(F)F` (stereo unspecified): the outcome in [1], in experiment [2], in experiment [3], in [4], in experiment [5] and in experiment [6] was inactive. Besides, the outcome in experiment [7], in [8], in [9], in [10], in experiment [11] and in [12] was inactive. The result in [13], in [14] and in experiment [15] was inactive.
`CCCCC(CC)COC(=O)c1c(Br)c(Br)c(Br)c(Br)c1C(=O)OCC(CC)CCCC` (stereo unspecified): the molecule was classed as inactive in experiment [1], in experiment [2], in experiment [3], in experiment [5] and in experiment [6]. Moreover, in [4], the AC50 is 0.0248 µM (active).
For `ClC1=C(Cl)C2(Cl)C3C(Cl)C(Cl)CC3C1(Cl)C2(Cl)Cl` (stereo unspecified), the AC50 in experiment [1] was 7.75 µM (active); in experiment [2] it was 7.62 µM (active); in [3] it was 7.62 µM (active); in [4], 7.42 µM (active); in experiment [5], 7.75 µM (active); in experiment [6] it was 7.71 µM (active). The call in experiment [16] and in [17] was inactive.
Take `CC(C)(C)c1ccccc1OP(=O)(Oc1ccccc1)Oc1ccccc1`: the AC50 in [1] was 25.4 µM (active); in experiment [2], 15 µM (active); in experiment [3], 15.5 µM (active) and 26 µM (active); in [4], 15 µM (active); in experiment [6] it was 24.4 µM (active); in experiment [12], 2.98 µM (active). Moreover, the AC50 in experiment [13] is 19 µM (active); in experiment [14], 21.6 µM (active); in [15], 1.6 µM (active). The molecule was classed as inactive in experiment [1], in experiment [2], in [4], in [17], in [5] and in experiment [6]. Further, the molecule was called inactive in experiment [8], in [9], in experiment [10] and in experiment [11].
For `C=CC(=O)OCC(F)(F)C(F)F`, the AC50 is 4.85 µM (active) in experiment [1]; 15 µM (active) in experiment [2]; 52.4 µM (active) in the experiment with DIO3 (gene 1735); 8.15 µM (active) in experiment [3]; 20.7 µM (active) in experiment [4]; 5.12 µM (active) in experiment [5]. Moreover, the AC50 in [6] was 11.3 µM (active).
For `O=C(O)C1C(C(=O)O)C2(Cl)C(Cl)=C(Cl)C1(Cl)C2(Cl)Cl` (stereo unspecified), the outcome in experiment [1], in experiment [2], in experiment [3], in experiment [16], in experiment [5] and in experiment [6] was inactive.
On to `O=P1(N(CCCl)CCCl)NCCCO1` (stereo unspecified), for which the result in experiment [1], in [2], in [5], in experiment [6], in experiment [11] and in experiment [12] was inactive. Further, the outcome in [13], in experiment [14] and in experiment [15] was inactive. In experiment [3], the AC50 was 11.6 µM (active).
With `OCC(F)(F)OC(F)(F)C(F)(F)OC(F)(F)CO`, the molecule was classed as inactive in [1], in [2], in experiment [3], in experiment [5] and in [6].
As to `CO/N=C(/C(=O)OC)c1ccccc1COc1ccccc1C`, the AC50 in experiment [1] was 0.518 µM (active); in experiment [2], 0.902 µM (active); in experiment [3], 0.811 µM (active); in experiment [4] it was 1.15 µM (active); in experiment [5], 0.454 µM (active); in [6] it was 0.765 µM (active). Further, the AC50 in experiment [8] is 23.8 µM (active); in experiment [9] it was 31.6 µM (active); in experiment [11], 3.36 µM (active); in experiment [12] it was 5.13 µM (active); in experiment [13], 19.1 µM (active); in experiment [14] it was 14.5 µM (active). Further, the AC50 in [15] was 6.23 µM (active). Besides, the call in [7] and in experiment [10] was inactive.
As for `O=C(O)C(F)(F)C(F)(F)C(=O)O`, the result in [1], in [2], in experiment [3], in [4] and in [5] was inactive. Also, in experiment [6], the AC50 is 1.81 µM (active).
On to `OCC(F)(F)OC(F)(F)C(F)(F)OC(F)(F)C(F)(F)OC(F)(F)CO`, for which the result in experiment [1], in experiment [2], in experiment [4], in experiment [5] and in [6] was inactive.

Values taken from PubChem BioAssay (EPA / NIEHS).
